# Source: PubChem
# GPT2 inhibitor: Primary qHTS assay for inhibitors of Glutamate pyruvate transaminase 2 (GPT2); Alanine aminotransferase 2 (Homo sapiens), Q8TD30; Recombinant GPT2, coupled pyruvate oxidase/HRP Amplex Red fluorescence; Potency, µM (top dose mostly 57.7 µM), for the others: at the highest dose activity change, negative = inhibition, hits mostly inhibitors; 100,000 compounds, 0.25% hits; AID 1671188, 2021; note: potency is the fitted concentration of half-maximal effect; nearly all actives have a fitted effect of over 60% in size
# Target sequence (Q8TD30 whole entry, looked up): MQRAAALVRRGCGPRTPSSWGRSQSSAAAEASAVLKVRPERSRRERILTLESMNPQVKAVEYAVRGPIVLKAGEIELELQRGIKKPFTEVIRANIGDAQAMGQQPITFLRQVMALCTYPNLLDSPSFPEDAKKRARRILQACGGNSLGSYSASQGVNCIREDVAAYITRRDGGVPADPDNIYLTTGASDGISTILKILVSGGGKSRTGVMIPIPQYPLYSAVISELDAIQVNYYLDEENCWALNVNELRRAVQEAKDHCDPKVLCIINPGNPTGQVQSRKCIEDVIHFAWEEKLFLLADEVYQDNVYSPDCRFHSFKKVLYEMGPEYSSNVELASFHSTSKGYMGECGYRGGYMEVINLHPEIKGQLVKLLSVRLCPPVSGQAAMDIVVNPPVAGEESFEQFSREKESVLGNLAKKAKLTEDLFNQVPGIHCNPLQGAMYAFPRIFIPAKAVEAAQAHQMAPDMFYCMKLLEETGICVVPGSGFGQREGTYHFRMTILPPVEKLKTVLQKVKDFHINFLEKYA
#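 Fluorescence of coupled pyruvate oxidase/HRP/Amplex Red system (50uM Amplex, 30 min, dark) reports pyruvate formed by GPT2. Enzyme reaction: 10ng/uL GPT2, 2mM L-alanine, 250uM a-KG, 30 min room temperature, pH 7.5; 50uM AOA control.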
# SNCA expr inh: Primary qHTS assay for inhibitors of alpha-synuclein gene (SNCA) expression. HEK-293 SNCA-luciferase knock-in, luminescence, 24 h. Potency, µM (doses to about 57.2 µM), without a hit: at the highest dose activity change, negative = inhibition, hits mostly inhibitors. 140,000 compounds, 0.17% hits. AID 1671194, 2021;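 note: potency is the fitted concentration of half-maximal effect; plate controls were DMSO cells for no effect and cell-free wells for full effect; nearly all actives have a fitted effect of over 45% in size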
# IP6K1 inhibitor: Primary qHTS assay for small molecule inhibitors of Inositol hexaphosphate kinase 1 (IP6K1). Inositol hexakisphosphate kinase 1 (Homo sapiens), Q92551. IP6K1 kinase, ADP-Glo luminescence, 2 h; hits give low values. activity change, % (series mostly up to about 58 µM). 140,000 compounds, 0.81% hits. AID 1645851, 2021; in the data active = activity change below about -25%
#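 ADP-Glo luminescence measures ADP made by human IP6K1 during a 2 h RT reaction with ATP/IP6 (mix at 1.3 mM/130 uM); top library doses 57.5 and 19.1 uM final.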
# HEK293 viab: GF-AFC viability counterscreen for inhibitors of alpha-synuclein gene (SNCA) expression; HEK-293-SNCA-luc viability, GF-AFC fluorescence, 24 h; Potency, µM (titrated, usually from 57.1 µM), for inactives: at the top dose activity change, negative = cytotoxicity, hits mostly cytotoxic; 150,000 compounds, 0.12% hits; AID 1671193, 2021;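 note: potency is the fitted concentration of half-maximal effect; 0% = DMSO-treated cells and -100% = medium-only wells without cells; nearly all actives have a fitted effect of over 30% in size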
#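 HEK-293-SNCA-luc cells (1500/well) plated 24 h, then exposed 24 h to a dilution series; GF-AFC added 30 min at 37C, fluorescence 405/540 nm; normalised to medium-only and DMSO wells, Hill fit.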
# IP6K1 inh cnf: Confirmatory qHTS assay for small molecule inhibitors of Inositol hexaphosphate kinase 1 (IP6K1) | shares compounds with IP6K1 inhibitor | recombinant IP6K1 kinase, ADP-Glo luminescence, 2 h | 1,200 compounds, 13% hits | Potency, µM (titrated, usually from 49 µM), for the others: at the top dose activity change, negative = inhibition, most hits filed as inhibitors | AID 1645852, 2021; note: potency is the fitted concentration of half-maximal effect; nearly all actives have a fitted effect of over 65% in size
# An asterisk follows results filed as active; i = inactive; u = inconclusive; x = not tested or not shown; [ ] = dose if it differs, or a comment. Only some compounds are listed: those with a hit (about 1.1% of all), similar ones and a draw of the others. Unless noted, calls come from the whole dose curve; as a rule, active = well fitted curve in the direction sought with a large enough effect; inconclusive = small, poorly fitted or top-dose-only effect, or another doubt; inactive = no such curve, though single readings can be large; an effect the other way counts as inactive or inconclusive. Unless noted, % is set by controls: 0 for no effect and ±100 for the full control effect.
SMILES,GPT2 inhibitor,SNCA expr inh,IP6K1 inhibitor,HEK293 viab,IP6K1 inh cnf
O=C(CCC[C@H]1NC[C@@H]2CC1CN(Cc1ccccc1)C2)N1CCCCC1,i,-18%,4,3%,x
Cc1ccc(-c2cc(C(=O)N3CCC(c4nc(C5CCOCC5)no4)C3)c3ccccc3n2)cc1C (stereo not given),-4%,10µM*,-28*,u,-2%
CC(Oc1ccccc1)C(=O)Nc1ccccc1C(=O)OCc1cc(=O)n2nc(C3CC3)sc2n1 (stereo not given),x,-2%,-27*,1%,0%
O=[S+]([O-])(N[C@@H]1C[C@@H]2CO[C@H](c3ccccc3)C[C@@H]2C1)c1ccc(Cl)cc1,x,x,13,x,x
O=C(NCc1ccccc1Cl)C1CCCN(Cc2cccc(-c3ccsc3)c2)C1 (stereo not given),x,x,-2,x,x
O=C(c1ccoc1)N1CCCN(Cc2ccc3c(c2)OCO3)c2ccccc21,-9%,-20%,8,-8%,x
O=C(c1ccc2c(c1)OCO2)N1CCN(c2ccc3nnc(C4CC4)n3n2)CC1,x,x,28,x,x
COC(=O)CNC(=O)C1CCCCN1Cc1ccc(-c2cc(F)ccc2OC)cc1 (stereo not given),x,x,19,x,x
O=C(N[C@@H]1CN(Cc2ccccn2)CCC[C@H]1O)c1ccc(OCc2ccccc2)cc1,u,-16%[87.6 µM],-33*,-15%[87.6 µM],17%
CN(Cc1ccccc1)C(=O)c1ccnc(-c2nnc3ccc(N(C)c4ccccc4)nn23)c1,0%,1%,-3,-10%,x
COc1cc(/C=C2\C(=O)Nc3ccccc32)ccc1O,x,x,x,x,10µM*
CCc1nc2nc(C)c(NS(=O)(=O)c3ccc(F)c(C)c3)c(=O)n2[nH]1,x,27%,-28*,7%,9%
CC(=O)NC1(C)CCN(Cc2ccc(-c3ccccc3OCc3ccccc3)cc2)C1 (stereo not given),4%[88.5 µM],0%[87.6 µM],4,-20%[87.6 µM],x
CNC(=O)c1cc(C2CC2)nc2c1c(C1CCCN([S+](=O)([O-])c3cccs3)C1)nn2C (stereo not given),x,x,7,x,x
Cc1ccc(C2=Nc3ccccc3NC(c3ccncc3)=N2)cc1,x,-15%,-30*,-19%,9%
COc1ccc(S(=O)(=O)N(CC(=O)NCc2ccccc2)c2ccc(C)cc2)cc1OC,x,-27%,-26*,u,-4%
Cc1cc(C)cc(N(CC(=O)Nc2ccc(C)cc2Cl)S(=O)(=O)c2c(C)[nH]c(=O)[nH]c2=O)c1,x,-35%,-27*,-5%,25%
O=C(NCc1cccc(C(F)(F)F)c1)c1ccc2nnc(Cc3ccco3)n2c1,2%,-6%,-30*,-6%,u
CN(Cc1ccc2nsnc2c1)Cc1cc2n(n1)CCCNC2,i,4%,-25*,0%,-7%
COc1ccc(C(=O)Nc2cc3c(cc2C(=O)c2ccccc2Cl)OCCO3)cc1,x,u,2,3%,x
O=C(NCCCc1ccccc1)c1ccc2nc(-c3cccnc3Cl)oc2c1,0%[88.5 µM],48%[87.6 µM],2,-4%[87.6 µM],x
O=C(Nc1noc2ccccc12)c1c(F)cccc1F,x,u,-31*,2%,u
O=C1CN([S+](=O)([O-])c2ccc(F)cc2)CC(O)CN1C1Cc2ccccc2C1 (stereo not given),x,x,-3,x,x
Cc1nn(-c2ccccc2)c2c1C(C1CC1)N(C1CN(C(=O)NC(C)(C)c3ccccc3)C1)C2=O (stereo not given),x,x,11,x,x
CNC(=O)c1cccc(-c2cnc3[nH]cc(CC(=O)Nc4ccccc4Cl)c3c2)c1,-15%[88.5 µM],56%[87.6 µM],-26*,u,u
CCC(=O)OCCCNc1nc(-c2ccc(Cl)cc2)nc2ccccc12,x,11%,-25*,-9%,u
CC(C)CCN1CC2(CCCN(S(=O)(=O)N3CCOCC3)C2)CCC1=O (stereo not given),0%[11.5 µM],17%,-33*,-6%,-11%
